Myeloid diff 2 = promotes myeloid progenitor differentiation; ER-HoxA9 myeloid progenitors, lysozyme-GFP differentiation, flow cytometry; AID 624256; calls only at 10 µM; 360,000 compounds, 1% hits;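 active = normalized GFP-positive differentiation at or above the plate's own cutoff, the solvent-only control mean plus 3 SD; inconclusive = no clear call, values can overlap the other calls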;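 also: cells exposed to compound for four days before flow analysis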
Cardiac RTF inh = cardiac RTF calcium desensitization. 340,000 compounds, 0.12% hits. IANBD-labeled cardiac RTF, Ca2+ fluorescence. inhibition, % at 7.15 µM;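 active = inhibition above the mean inhibition of all tested compounds plus 3 SD, cut at about 17% in these data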;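 also: assay run at fixed EC70 calcium of 1.6 mM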
RTF Ca sens act = cardiac RTF calcium sensitization | activation, % at 7.2 µM | P19429+P45379 | IANBD-labeled TnC RTF fluorescence at EC20 calcium; 0% EC20 calcium, 100% full calcium | 340,000 compounds, 0.24% hits;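 active = activation above the mean over all tested compounds plus 3 SD, cut at about 30% in these data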;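 also: rise in fluorescence read as greater calcium sensitivity of cardiac thin filaments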
CRFBP-R2 agonist = CRF-BP/CRF-R2 complex agonism. 350,000 compounds, 0.46% hits. HEK293 CRF-R2/CRF-BP, calcium dye fluorescence (FLIPR); percent of saturating CRF peptide response. AID 588473. activation, % at 13.2 µM;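 active = activation of at least 50%, plus an integration ratio under a set limit after plate pattern correction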;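 also: plate controls were neutral control wells without compound for no effect and CRF at EC100 for full effect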
CRFBP-R2 block = antagonists of CRF-binding protein/CRF-R2 receptor complex. HEK293 CRF-R2/CRF-BP, CRF-induced calcium fluorescence. inhibition, % at 11.8 µM. 350,000 compounds, 0.59% hits. AID 588475;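 active = inhibition of the ligand-induced calcium signal above about 50% at the single tested concentration, limit read from the data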
Myeloid diff CP1 = compounds promoting myeloid differentiation; shares compounds with Myeloid diff 2; ER-HoxA9 myeloid progenitors, GFP/Mac1 double-positive flow; calls only; 2,300 compounds, 2% hits;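 active = share of green or green-and-red cells above 9 and 9% in run 1 or 4 and 3% in run 2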
GFP autofluor = compound fluorescence in myeloid differentiation counter-screen. shares compounds with Myeloid diff 2. ER-HoxA9 myeloid progenitors, no estrogen, GFP autofluorescence flow cytometry; vehicle wells 0%, positive control 100%. fluorescence response, % (test concentration not listed). 2,300 compounds, 7.4% hits. AID 651707;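 active = over 5% cells positive for green fluorescent reporter, or over 2% positive for both it and APC stain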;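 also: range taken on the double positive population between DMSO and positive control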
The depositor's hits bear a star; i = inactive; u = inconclusive; x = no result shown; + = active, no number. A selection: hits, their analogues and other compounds. The true share with any hit is near 2.2%.

SMILES | Myeloid diff 2 | Cardiac RTF inh | RTF Ca sens act | CRFBP-R2 agonist | CRFBP-R2 block | Myeloid diff CP1 | GFP autofluor
CC1=Nc2ccc(C)c3nc(C)cc(c23)N1c1ccc(C)cc1 | + | -20 | 0 | -2 | 4 | i | 0
O=C(O)c1cccc(S(=O)(=O)NCCc2ccccc2)c1 | i | -12 | 7 | -3 | 6 | x | x
CC(=O)N1CC(C)Oc2ccc(S(=O)(=O)Nc3ccc(Cl)cn3)cc21 (stereo not drawn) | i | 1 | 3 | 4 | -2 | x | x
CC[n+]1ccc(C(=O)NCc2ccccc2)cc1 | i | 1 | 3 | -1 | -1 | x | x
Cc1cc(C)n(-c2cc(N3CCN(S(=O)(=O)c4ccc(Br)cc4)CC3)ccc2[N+](=O)[O-])n1 | i | 7 | -2 | 1 | 15 | i | 0
CCN(CC)CCNC(=O)CCc1c(C)nc2c(c(C)nn2-c2ccc(C)cc2)c1C | i | -2 | 1 | 1 | -12 | x | x
CCCn1c(N)c(C(=O)CSc2nnc(C3CC3)n2C2CC2)c(=O)[nH]c1=O | i | 3 | 0 | 4 | -12 | x | x
O=C(NCc1cccs1)c1ccc(CS(=O)(=O)c2ccc(Cl)cc2)o1 | + | -8 | 4 | -2 | -10 | i | 0
Cc1ccc(C)c(NC(=O)CN(C)S(=O)(=O)c2cccc3cccnc23)c1 | i | -3 | 0 | -3 | -10 | x | x
COc1cc2c(cc1OC)C(c1cc3ccccc3oc1=O)=NC(C)(C)C2 | i | -13 | -4 | 1 | 7 | i | 0
CN(Cc1ccccc1)C(=O)c1[nH]cnc1C(=O)NCCCCCNC(=O)OC(C)(C)C | + | -17 | 8 | 3 | 14 | i | 1
Cc1ccnc(SC2CC(=O)N(c3ccc(F)cc3)C2=O)n1 (stereo not drawn) | i | 2 | -2 | 2 | 9 | x | x
CCOC(=O)N1CCN(C(=O)c2ccc3c(c2)ncn3C2CCCC2)CC1 | i | -5 | 7 | 6 | 14 | i | 0
Cc1cc(-c2ccccc2)c2c(n1)sc1c(O)cc(=O)[nH]c12 | x | x | x | -1 | -7 | x | x
COc1ccccc1NC(=O)c1cccc(S(=O)(=O)N2CCN(c3ccccc3)CC2)c1 | i | -2 | -5 | -1 | 2 | i | 0
Cc1ccc(NS(=O)(=O)c2ccc(Cl)c(C(=O)Nc3ccccc3-c3nc4ccccc4[nH]3)c2)cc1C | i | -5 | 8 | 0 | -43 | i | 0
Cc1cccc(NC(=O)CNC(=O)CCc2nc3sc4c(c3c(=O)[nH]2)CCCC4)c1C | + | -9 | -13 | 4 | -3 | i | 0
CC1(C)OC(=O)C(=CNc2cccc(O)c2)C(=O)O1 | i | 4 | 1 | 0 | -11 | x | x
COC(=O)c1cc(NS(=O)(=O)c2ccc3c(c2)CCC(=O)N3)cc(C(=O)OC)c1 | + | -1 | -5 | 1 | 16 | i | 0
Cc1nc2ccc(S(=O)(=O)NCC(=O)N3CCC(N4CCCCC4)CC3)cc2s1 | i | 9 | 10 | 2 | -5 | x | x
Cc1cc(C)n2ncc(C(=O)NCc3cccnc3)c2n1 | + | -10 | 2 | 2 | -16 | i | 0
Cc1cccc(N2CCN(C(=S)NCCc3ccccc3)CC2)c1C | + | 0 | 2 | 1 | -4 | i | 0
CC1CCN(S(=O)(=O)c2ccc(NC(=O)C3CSC4(C)CCC(=O)N34)cc2)CC1 (stereo not drawn) | i | 1 | -3 | -1 | -8 | x | x
CC(=O)N1C[C@@H](CO)[C@@H](N(C)C(=O)C2CCCCC2)C[C@H]1c1ccccc1 | i | x | x | x | x | x | x
COc1cccc(S(=O)(=O)Nc2ccc(C(=O)N3CCOCC3)cc2)c1 | i | -2 | 5 | 0 | 6 | x | x
SMILES | Myeloid diff 2 | Cardiac RTF inh | RTF Ca sens act | CRFBP-R2 agonist | CRFBP-R2 block | Myeloid diff CP1 | GFP autofluor
O=c1[nH][nH]cc1C=Nc1cc(Cl)ccc1O | i | -24 | 0 | 0 | -5 | i | 0
COc1cc(N2N=C(c3ccccc3)CC2c2ccccc2)c(C=O)cc1C=O (stereo not drawn) | i | 2 | -7 | 4 | -2 | x | x
O=C(CCNS(=O)(=O)c1ccc2c(c1)CCC(=O)N2)NCc1ccc2c(c1)OCO2 | i | -11 | 10 | 2 | 5 | i | 1
COc1ccc(C(c2nnnn2CCc2ccccc2)N2CCN(C3CCCC3)CC2)cc1 (stereo not drawn) | i | -6 | 9 | 1 | 4 | x | x
C#CCOCCOCCOCCNc1nc(N2CCN(C(=O)CCCCCCCCCCNC(=O)[C@H](CCCCN)n3cc(C[C@@H](C)CC)nn3)CC2)nc(N2CCN(C(=O)CCCCCCCCCCNC(=O)[C@H](CCCN=C(N)N)n3cc(C[C@@H](C)CC)nn3)CC2)n1 | i | 2 | 5 | 4 | -48 | x | x
C=CCn1c(C)c(C(C)=O)c(N2CCN(c3ccccc3)CC2)nc1=S | + | -31 | 27 | 32 | -9 | i | 2
CC(=O)c1ccc(S(=O)(=O)NC2CC(=O)N(c3ccc(C)c(C)c3)C2)cc1 (stereo not drawn) | i | -4 | 7 | 0 | 4 | x | x
O=C(COc1coc(CN2CCCc3ccccc32)cc1=O)Nc1ccc([N+](=O)[O-])cc1 | + | -2 | 15 | 14 | 11 | i | 0
Cc1ccc(C)n1NC(=O)c1ccccc1 | i | -6 | 0 | 0 | -9 | x | x
CSc1nnc(N2C(=O)C(O)=C(C(=O)c3ccc(C)o3)C2c2ccc(C)cc2)s1 (stereo not drawn) | + | -3 | 4 | 5 | 10 | i | 0
COC(=O)C[C@H]1CC[C@@H](NC(=O)Nc2cccc(OC)c2)[C@@H](CO)O1 | i | x | x | x | x | x | x
Cc1cc(NC(=O)NC(=O)c2ccccc2F)no1 | i | 2 | 0 | 1 | -17 | x | x
O=C(CNS(=O)(=O)c1ccc2ccccc2c1)OCc1nnc(-c2ccccc2)o1 | i | -2 | 3 | -1 | 22 | x | x
CCN(CC)S(=O)(=O)c1ccc2oc(SCC(=O)Nc3cc(C)on3)nc2c1 | + | -17 | -1 | x | x | i | 1
C#CCOCCOCCOCCNc1nc(N2CCN(C(=O)CCCCCCCCCCNC(=O)[C@@H](CCSC)n3cc(CCO)nn3)CC2)nc(N2CCN(C(=O)CCCCCCCCCCNC(=O)[C@@H]([C@H](C)O)n3cc(C)nn3)CC2)n1 | u | 6 | 1 | 7 | 12 | x | x
Cc1ncc(C(O)c2ccc(N(C)C)cc2)n1Cc1ccccc1 (stereo not drawn) | i | x | x | -2 | -3 | x | x
CC(=O)Nc1ccc(-c2ccnc3c2CC(C(=O)Nc2cccc(C(F)(F)F)c2)O3)cc1 (stereo not drawn) | + | x | x | x | x | i | 0
O=[N+]([O-])c1ccc(/C=[N+](\[O-])[C@@H]2CCCC[C@@H]2/[N+]([O-])=C/c2ccc([N+](=O)[O-])o2)o1 | + | -1 | -3 | 2 | -10 | i | 0
CN1CCN(c2ccc(CNC(=O)c3ccc(-c4ccc(F)c(F)c4)c4ccoc34)cc2)CC1 | + | x | x | x | x | i | 2
CC(C)N(C(=O)[C@H]1C[C@H](CC(=O)NCCC2=CCCCC2)C(=O)N2CCc3c([nH]c4cc(-c5ccco5)ccc34)[C@]12C)C(C)C | i | -4 | -1 | 1 | 10 | i | 3
COc1ccc(-n2nc(C(=O)NCC(=O)N3CCN(c4cccc(Cl)c4)CC3)c3ccccc3c2=O)c(OC)c1 | i | -5 | -1 | 1 | 0 | i | 0
